From PubChem BioAssay AID449762 (Southern Research Specialized Biocontainment Screening …, 2010)
About 1,900 (0.58%) of roughly 330,000 compounds were called active. Another 4% or so got no clear call; they are omitted. No stated cut-off is given here; in the data, inconclusive means inhibition above about 70% without an active follow-up result; inactive means below that. Only a sample is shown. Potency and affinity values are given separately.

Assay: M. tuberculosis growth inhibition, HTS (AID 449762);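 further: bacterial growth assessed after seven days of incubation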
Details: M. tuberculosis H37Rv growth inhibition, 7H9 media; at 25 µM; active compounds read high

SMILES | inhibition
CCOc1ccccc1NC(=O)Nc1ccc2c(c1)OCO2 | 0.34% (inactive)
O=Cc1ccccc1OCc1ccc2c(c1)OCO2 | 12.1% (inactive)
COc1ccc(-c2nnc(SC3CCOC3=O)n2C2CCCCC2)cc1OC (stereo unspecified) | -0.52% (inactive)
Cc1ccccc1N1CC(=O)N(c2ccccc2C)CC1=O | -15.8% (inactive)
Cn1c2ccccc2c(=O)c2ccc(F)cc21 | 38.4% (inactive)
COc1ccc(C2/C=C\CN(C(=O)C3CCCC3)[C@H](Cc3ccccc3)C(=O)N2Cc2ccc(F)cc2)cc1 (stereo partly specified) | 5.26% (inactive)
COc1ccc(CNC(=O)C2(C)Cc3ccccc3C(=O)O2)cc1 (stereo unspecified) | -2.25% (inactive)
Nc1ccc2nc(-c3ccccc3)[nH]c2c1 | -2.77% (inactive)
Nc1ccc2nc(-c3ccccc3)c(-c3ccccc3)nc2c1 | 5.14% (inactive)
O=C(NCc1ccc(F)cc1)C1CCCN(C(=O)NCc2ccccc2)C1 (stereo unspecified) | 0.48% (inactive)
CCc1ccc2c(c1)C1(NN=C(c3ccc(C)cc3)S1)C(=O)N2 (stereo unspecified) | 5.72% (inactive)
Cc1ccc(C2(CC(=O)O)CCOC(C)(C)C2)cc1 (stereo unspecified) | 5.71% (inactive)
Cc1cc(C)c(OCC(=O)Nc2ccccc2N2CCOCC2)c(C)c1 | -8.49% (inactive)
Cn1c(SCc2ccccc2)nc2ccsc2c1=O | 33.7% (inactive)
Cc1ccc(CSc2nc3ccccc3c(=O)n2C)cc1 | 6.4% (inactive)
O=C(Nc1cccnc1Cl)c1cc([N+](=O)[O-])ccc1Cl | 8.38% (inactive)
OCCN(Cc1ccccc1)Cc1cccc(C(F)(F)F)c1 | 20.1% (inactive)
COc1ccccc1/C=C/C(=O)OCC(=O)N1CCc2ccccc21 | 4.74% (inactive)
O=C(c1cccs1)N1CCC(c2nc3c(nnn3Cc3cccc(Cl)c3)c(=O)[nH]2)CC1 | 6.04% (inactive)
O=c1[nH]c(C2CCN(S(=O)(=O)c3ccccc3)CC2)nc2c1nnn2Cc1cccc(Cl)c1 | 4.46% (inactive)
O=C1CSC(c2ccccc2)N1CC12CC3CC(CC(O)(C3)C1)C2 (stereo unspecified) | -2.58% (inactive)
CCOc1ccc(NC(=O)CN(C)C(=O)c2cc3c(s2)CCC(C)C3)cc1OCC (stereo unspecified) | 1.11% (inactive)
COc1ccc(-c2nc(NC(=O)Cn3cnnn3)sc2C)cc1 | -7.31% (inactive)
COc1ccc(-c2nc(NC(=O)CSCCO)sc2C)cc1 | 2.7% (inactive)

SMILES | inhibition
CCOc1ccc(N2C(=O)CC(NC3CCN(C(=O)c4ccc(F)cc4)CC3)C2=O)cc1 (stereo unspecified) | -3% (inactive)
O=C(Oc1ccc(Br)cc1)c1cncc(Br)c1 | -0.43% (inactive)
Cc1cccc(OC(=O)c2cncc(Br)c2)c1 | 23.5% (inactive)
O=C(CCC(=O)Nc1ccc(F)cc1)N/N=C/c1ccc(O)cc1O | -2.52% (inactive)
CC1CCCCN1Cc1c(O)ccc2c(=O)c(-c3ccc(Cl)cc3)coc12 (stereo unspecified) | 0.71% (inactive)
O=C1c2ccccc2C(=O)N1C(CO)C(O)c1ccc([N+](=O)[O-])cc1 (stereo unspecified) | -1.67% (inactive)
O=C(CSC(=S)N1CCOCC1)Nc1ccc(S(=O)(=O)Nc2ncccn2)cc1 | -0.18% (inactive)
O=C(NNc1c2ccccc2nc2ccccc12)c1ccc(O)cc1 | 13.8% (inactive)
CCCC(=O)NNc1c2ccccc2nc2ccccc12 | -11.4% (inactive)
[O-][n+]1cccc(C(O)c2ccccc2)c1 (stereo unspecified) | -13.5% (inactive)
COC(=O)c1c(C)oc(C)c1S(=O)(=O)N1CCOCC1 | -2.09% (inactive)
C=CCNC(=O)C1CC(=O)N(c2ccc(OCC(=O)Nc3c(C)cccc3C)cc2)C1 (stereo unspecified) | 1.18% (inactive)
Cc1nnc(C)n1/N=C/c1c(O)ccc2ccccc12 | 2.29% (inactive)
Cc1nc2ccccc2c(=O)n1/N=C/c1c(O)ccc2ccccc12 | 9.53% (inactive)
Clc1ccccc1COc1ccccc1-c1nnco1 | 19.4% (inactive)
O=C(Oc1ccccc1-c1nnco1)c1ccccc1 | -3.01% (inactive)
C/C(=N/NC(=O)c1ccc(Br)o1)C(C)C | 3.04% (inactive)
COCCNC(=S)N1CCc2cc(OC)c(OC)cc2C1c1cccs1 (stereo unspecified) | -7.46% (inactive)
NC(=S)N/N=C\c1ccccc1OCc1ccccc1 | 49.5% (inactive)
NC(=S)N/N=C/c1ccccc1OCc1cccc(Cl)c1 | 2.95% (inactive)
Cc1ccc(N2C(=O)c3cccc([N+](=O)[O-])c3C2=O)cc1C | -6.94% (inactive)
COc1ccc(-c2cc3c(=O)n(CC(=O)NCCCN4CCC(N5CCCCC5)CC4)ncn3n2)cc1 | 2.99% (inactive)
COc1ccc(-c2cc3c(=O)n(CC(=O)NCCCN4CCN(Cc5ccccc5)CC4)ncn3n2)cc1 | 1.94% (inactive)
O=C(NCCC1=CCCCC1)C1CCN(C(=O)c2ccc(Br)cc2)CC1 | 5.13% (inactive)

SMILES | inhibition
Cc1ccccc1OCCn1cc(C(=O)O)c2ccccc21 | -0.94% (inactive)
O=C(CCS(=O)(=O)c1ccc(F)cc1)Nc1nc(-c2ccncc2)cs1 | 31.5% (inactive)
Cc1ccnc2nc(C(=O)Nc3nc(-c4ccccn4)cs3)nn12 | 0.14% (inactive)
CCc1cc(C(=O)Nc2ncccc2O)sc1C | 6.5% (inactive)
O=C(CCS(=O)(=O)c1ccccc1)Nc1nc(-c2ccc(F)cc2)cs1 | 8.67% (inactive)
COc1cccc(-c2nc(CS(=O)(=O)CC(=O)NCCCN3CCc4ccccc4C3)c(C)o2)c1 | -28.4% (inactive)
CCCc1cc(=O)n2[nH]cnc2n1 | -4.95% (inactive)
Cc1cc(C)n(CCOc2ccc(Br)cc2)n1 | 2.96% (inactive)
COc1ccc(/C=N/Nc2ncnc3sc4c(c23)CCCC4)cc1OC | -2.36% (inactive)
c1csc(CCNc2ncnc3sc4c(c23)CCC4)c1 | 1.63% (inactive)
CC(=O)CSc1nnc2cc(C)c3ccccc3n12 | 0.13% (inactive)
CC(=O)N1CCN(c2ccc(NC(=O)c3cccc(OCc4ccccc4)c3)cc2)CC1 | 62.8% (inactive)
Cn1c(=O)c2c(nc(NCC(O)CO)n2CCc2ccccc2)n(C)c1=O (stereo unspecified) | 2.12% (inactive)
CN1CCN(c2ccc(NC(=O)c3cccc(S(=O)(=O)N4CCCC4)c3)cc2)CC1 | -4.85% (inactive)
COc1ccc(C(C[N+](=O)[O-])c2c(C)[nH]n(-c3ccccc3)c2=O)cc1 (stereo unspecified) | 32.3% (inactive)
Cc1[nH]n(-c2ccccc2)c(=O)c1C(c1cccc([N+](=O)[O-])c1O)c1c(C)[nH]n(-c2ccccc2)c1=O | -4.36% (inactive)
CCN1CC(C)C(O)(c2ccccc2)CC1C (stereo unspecified) | -1.44% (inactive)
CCC1C(c2ccccc2)NC(c2ccccc2)CC1(O)c1ccc(F)cc1 (stereo unspecified) | 29.1% (inactive)
NC(=O)CC(NC(=O)Cc1cccc2ccccc12)c1ccc(N2CCC(Cc3ccccc3)CC2)c([N+](=O)[O-])c1 (stereo unspecified) | -0.77% (inactive)
COc1ccc(CN(C)C(=O)c2ccc(NC(=O)CC3SC(N4CCCC4)=NC3=O)cc2)c(OC)c1 (stereo unspecified) | 7.53% (inactive)
CC1CC(C)(C)CC2(C1)NC(=O)N(CC(=O)Nc1ccc(N3CCCCC3)cc1)C2=O (stereo unspecified) | 5.59% (inactive)
CC(C)NC(=S)NN=C1c2ccccc2-c2ccccc21 | -0.95% (inactive)
C=C(C)CNC(=S)NN=C1c2ccccc2-c2ccccc21 | 12.3% (inactive)
Cc1cc2c(cc(C(=O)O)n2C)s1 | -1.98% (inactive)

SMILES | inhibition
CCN(CC)CCCNC(=O)c1cc2c(-c3ccc(Cl)cc3)nn(C)c2s1 | 47.1% (inactive)
CCN(CC)CCNC(=O)c1cc2c(-c3ccc(Cl)cc3)nn(C)c2s1 | 7.68% (inactive)
Clc1ccc(-c2cc3ccccc3nc2N2CCOCC2)cc1 | 48.3% (inactive)
c1ccc(-c2cc3ccccc3nc2N2CCCC2)cc1 | 4.32% (inactive)
Cc1ccc(NC(=O)COC(=O)CCc2ccc(S(=O)(=O)N3CCOCC3)cc2)cc1F | 2.39% (inactive)
O=C(O)c1ccccc1C(=O)NC1CCCCNC1=O (stereo unspecified) | -1.29% (inactive)
OC(CNc1ccccc1)Cn1ccc2ccccc21 (stereo unspecified) | 12.2% (inactive)
OCCNCC(O)Cn1ccc2ccccc21 (stereo unspecified) | -2.23% (inactive)
CC(=O)c1ccc(C(=O)NC2CCCN(Cc3ccccc3F)C2)s1 (stereo unspecified) | -25.9% (inactive)
Cc1cc(C)cc(NC(=O)CCn2cnc3cc(C)c(C)cc32)c1 | 62.6% (inactive)
COc1ccc(C=C2C(=O)OC(C)(C)OC2=O)cc1OC | 5.49% (inactive)
COc1ccc(/C=C2\Cc3ccccc3C2=O)cc1OC | 5.99% (inactive)
CNC(=O)C(=O)NCC(c1cccs1)S(=O)(=O)c1ccc(F)cc1 (stereo unspecified) | -2.67% (inactive)
Cc1ccc(C)c(N2CCN(C(=O)c3ccc(NC4=NC5CS(=O)(=O)CC5S4)cc3)CC2)c1 (stereo unspecified) | -1.31% (inactive)
N#CC(C(=O)Nc1ccc(Cl)cc1)=C1Nc2ccccc2N1 | 1.22% (inactive)
N#CC(C(=O)Nc1cccc(Cl)c1)=C1Nc2ccccc2N1 | 2.4% (inactive)
O=C(CCCN1C(=O)S/C(=C\C=C\c2ccccc2)C1=O)Nc1ccc(C(=O)O)cc1 | -3.27% (inactive)
O=C(COc1ccc(C(=S)N2CCOCC2)cc1Cl)Nc1ccccc1Cl | 6.58% (inactive)
O=C(NNC(=O)C1CCN(S(=O)(=O)c2ccccc2C(F)(F)F)CC1)c1ccccc1O | 6.28% (inactive)
COc1cccc(N2CCN(C(=O)CCNS(=O)(=O)c3ccc4c(c3)c(=O)n(C)c(=O)n4C)CC2)c1 | -0.56% (inactive)
CCC(CC)c1nnc(NC(=O)c2cc([N+](=O)[O-])ccc2N2CCCCC2)s1 | 9.65% (inactive)
Cc1ccc(Nc2nc(N)nc(CN3CCN(C)CC3)n2)cc1 | -7.52% (inactive)
COc1ccc(Nc2nc(N)nc(CN3CCc4ccccc4C3)n2)cc1 | 7.44% (inactive)
CCC(C)c1ccc(OCC(=O)O)cc1 (stereo unspecified) | -1.06% (inactive)
